# Reference: the supplement of paper PMC10981050
# Where a name gives a salt, the structure may show the parent alone.
# System: K562
# Assay: cell viability relative to vehicle control; higher = less cytotoxic
# Settings: 10 µM; SRSF2 genotype: SRSF2 wt/wt
# In short: (§1)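 Mutant clones made by CRISPR editing and their isogenic wild-type counterparts, from four leukaemia lines, were exposed to a single 10 µM dose of each library compound for 48 h. The supernatant was then removed and CellTiter-Glo luminescence was read. Viability was reported as percent of the on-plate vehicle control.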
row,Compound,cell viability [%]
1,COc1cc2c(cc1OC)[C@@H](Cc1ccc(O)c(Oc3cc4c(cc3OC)CCN(C)[C@@H]4Cc3ccc(O)cc3)c1)N(C)CC2.[O-][Cl+3]([O-])([O-])O [Liensinine perchlorate],65.4
2,CC(=O)O[C@H]1C(=O)[C@@]2(C)[C@H]([C@H](OC(=O)c3ccccc3)[C@]3(O)C[C@H](O)C(C)=C1C3(C)C)[C@]1(OC(C)=O)CO[C@@H]1C[C@@H]2O,102
3,CC(C)[C@]12O[C@H]1[C@@H]1O[C@]13[C@]1(O[C@H]1C[C@H]1C4=C(CC[C@@]13C)C(=O)OC4)[C@@H]2O [Triptolide],8.7
4,CC1=C[C@]23C(=O)[C@@H](C=C(CO)[C@@H](O)[C@]2(O)[C@H]1O)[C@H]1[C@@H](C[C@H]3C)C1(C)C [Ingenol],111

# System: MARIMO
# Assay: as above
# Settings: 10 µM; SRSF2 genotype: SRSF2 P95H/wt
# In short: as §1
row,Compound,cell viability [%]
1,C/C(=C\c1csc(C)n1)[C@@H]1C[C@@H]2O[C@@H]2CCC[C@H](C)[C@H](O)[C@@H](C)C(=O)C(C)(C)[C@@H](O)CC(=O)O1 [Epothilone A],7.48
2,C[C@]12C=CC(=O)C=C1CC[C@@H]1[C@@H]2CC[C@@]2(C)[C@H]1CC[C@]2(C)O [Methandrostenolone],103
3,C#C[C@]1(O)C=C[C@H]2[C@@H]3CCC4=CC(=O)CC[C@@H]4[C@H]3CC[C@@]21CC [Gestodene],90.9
4,C/C=C\c1cc(OC)c(OC)cc1OC [Beta-Asarone],98
5,Cc1c(N)nc(C(CC(N)=O)NCC(N)C(N)=O)nc1C(=O)NC(C(=O)NC(C)C(O)C(C)C(=O)NC(C(=O)NCCc1nc(-c2nc(C(=O)NCCC[S+](C)C)cs2)cs1)C(C)O)C(O[C@@H]1O[C@@H](CO)[C@@H](O)[C@H](O)[C@@H]1O[C@H]1O[C@H](CO)[C@@H](O)[C@H](OC(N)=O)[C@@H]1O)c1cnc[nH]1 (stereo partly drawn) [Bleomycin sulfate],7.26
6,Cc1cccc(C(C)c2c[nH]cn2)c1C (stereo not drawn) [Medetomidine HCl],95.1
7,CCC1(c2ccc(N)cc2)CCC(=O)NC1=O (stereo not drawn) [Aminoglutethimide (Cytadren)],96.7
8,COc1cc2c(cc1O)CC1NCCc3cc(OC)c(O)c-2c31 (stereo not drawn) [Norisoboldine],93.1
9,Cc1cccc(Cc2c[nH]cn2)c1C [Detomidine HCl],103
10,COC1=C[C@@H]2[C@@H]3Cc4ccc(OC)c(O)c4[C@]2(CCN3C)CC1=O [Sinomenine hydrochloride],102
11,CC(C)=CCCC(C)(O)C1CCC2(C)C1C(O)CC1C3(C)CCC(O)C(C)(C)C3C(OC3OC(CO)C(O)C(O)C3O)CC12C [(20R)-Ginsenoside Rh1],111
12,CN(C)C(=O)Oc1ccc[n+](C)c1 [Pyridostigmine Bromide (Mestinon)],93.5
13,C=CC1CN2CCC1CC2C(O)c1ccnc2ccccc12 (stereo not drawn) [Cinchonine.cdx],105
14,CC[C@@H]1CN2CC[C@@]3(C(=O)Nc4ccccc43)[C@@H]2C[C@@H]1/C(=C\OC)C(=O)OC [Corynoxine],75.2
15,C[C@@]12C[C@@H](c3ccoc3)OC(=O)[C@@H]1CC[C@]1(C)[C@H]2[C@@H]2C=C[C@@]1(O)C(=O)O2 [Columbin],99
16,Nc1nc(N)nc(N)n1 [Melamine],94.3
17,O=C(/C=C/c1ccccc1)OC[C@H]1O[C@@H](O[C@@H]2OC=C[C@H]3[C@H](O)[C@@H]4O[C@]4(CO)[C@@H]23)[C@H](O)[C@@H](O)[C@@H]1O [Picroside I],98.8
18,Cc1cccc(C)c1NC1=NCCCS1 [Xylazine HCl],85.1
19,c1ccc2c(c1)[I+]c1ccccc1-2 [Diphenyleneiodonium chloride (DPI)],19.6
20,CC(=O)OC12COC1CC(O)C1(C)C(=O)C(O)C3=C(C)C(O)CC(O)(C(OC(=O)c4ccccc4)C21)C3(C)C (stereo not drawn) [10-DAB (10-Deacetylbaccatin)],109
21,COC(=O)C[C@](O)(CCC(C)(C)O)C(=O)O[C@@H]1C(OC)=C[C@]23CCCN2CCc2cc4c(cc2[C@H]13)OCO4 [Harringtonine],8.47
22,c1c2c(cc3c1OCO3)-c1cc3ccc4c(c3c[n+]1CC2)OCO4 [Coptisine chloride],95.4
23,O=S(=O)(CC1CS1)c1ccc(Oc2ccccc2)cc1 (stereo not drawn),45.8
24,CC(NC(C)(C)C)C(=O)c1cccc(Cl)c1 (stereo not drawn) [Amfebutamone (Bupropion) HCl],87.9
